Drawing on PubChem BioAssay, this text covers composite z-score and z-score for 4 compounds.

A short description of test [1]: compounds binding Alexa647 anti-His antibody – biochemical, small-molecule microarray, 635 nm fluorescence, artefact control for SMM control protein annotation, primary screen (AID 1128).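 Also: score merges feature fluorescence with signal-to-noise for each printed compound spot.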 The conditions noted are these: higher = more signal.
For test [2], the system named is Human papillomavirus type 1a E7 protein (residues 1-88). Description: HPV1a E7 small-molecule binders, primary screen, biochemical, small-molecule microarray, residues 1-88, 635 nm (AID 1129). The conditions noted are these: small-molecule microarray binding, fluorescence 635 nm; higher = more signal.
The target in test [3] is Focal adhesion kinase 1 (Homo sapiens) (UniProt Q05397). The experiment in a line: PTK2 protein binding on printed compound slides – biochemical, small-molecule microarray, 635/667 nm fluorescence, BSA, DTT, primary screen (AID 1130).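 Also: composite of spot emission at 667 nm and signal to noise over triplicate slides.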 The conditions noted are these: 635 nm fluorescence, higher = more signal.
Test [4] has as its system Fibrinogen (Alexa647-labelled). Description: Alexa647-fibrinogen binding to printed small molecules – biochemical, small-molecule microarray, 635/667 nm fluorescence, artefact control for SMM control-protein annotation, profiling panel (AID 1131).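 Also: z-score merges 667 nm fluorescence with per-spot signal-to-noise over triplicate slides.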 The conditions noted are these: fibrinogen-A647 binding fluorescence, higher = more signal.
In test [5] the target is Follistatin (Homo sapiens) (UniProt P19883). Description: FST protein binding to printed compounds – biochemical, small-molecule microarray, 635/667 nm fluorescence, primary screen (AID 1132). The note with it: 635 nm fluorescence, higher = more signal.
Test [6] addresses Fibroblast growth factor 2 (Homo sapiens) (UniProt P09038). Description: basic fibroblast growth factor binding to printed compounds – biochemical, small-molecule microarray, 635/667 nm fluorescence, primary screen (AID 1133). The conditions noted are these: FGF2, fluorescence 635/667, higher = more signal.
Test [7] is described as follows: JC-1 mitochondrial potential readout, lung cancer cells – cell-based, A549, JC-1 fluorescence, basal, 24 h, 100 nL, profiling panel (AID 1138).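 Also: A549 lung adenocarcinoma cells under basal conditions with no added stimulus; test concentration not given here.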 The note with it: higher = more signal.
The next test deals with Lefty1. Description: Lefty1 protein binding to printed compounds – biochemical, small-molecule microarray, 635/667 nm fluorescence, primary screen (AID 1139). The conditions noted are these: fluorescence 635/667, higher = more signal.
The test system of test [8] is wheat germ agglutinin (Triticum aestivum), Alexa647-labelled. The experiment in a line: Alexa647-WGA lectin binding to printed small molecules – biochemical, small-molecule microarray, 635/667 nm fluorescence, artefact control for SMM control-protein annotation, profiling panel (AID 1140).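 Also: score merges 667 nm feature emission with signal to noise over triplicate slides.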 The note with it: WGA-A647 binding, 635 nm fluorescence, higher = more signal.
The target in test [9] is Luciferin 4-monooxygenase (Photinus pyralis) (UniProt P08659). Description: inhibition of purified Photinus pyralis luciferase – biochemical, luminescence, purified enzyme, 2006 set, primary screen (AID 1141).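 Also: cell-free assay with purified firefly luciferase at 100 ng per well in PBS; test concentration not given here.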 The note with it: purified firefly luciferase, SteadyGlo luminescence, 30 min; higher = more signal, called active from +8 up or from −8 down.
In test [10] the test system is Wnt5a (protein binding on small-molecule microarray). The experiment in a line: small molecules binding Wnt5a protein – biophysical, small-molecule microarray, 635/667 nm fluorescence, primary screen (AID 1142).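 Also: fluorescence read at 667 nm with signal to noise per printed feature.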 The note with it: 635 nm fluorescence, higher = more signal.
The nature of test [11]: ATP-based viability of Huh7 replicon cells – cell-based, CellTiter-Glo luminescence, basal, 48 h, cytotoxicity control for HCV replication inhibitor project, primary screen (AID 1143).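 Also: Huh7 hepatoma cells carrying a hepatitis C replication reporter with no stimulus; test concentration not given here.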 The note with it: higher = more signal, called active from +8 up or from −8 down.
The nature of test [12]: Pseudomonas biofilm growth suppression – PAO1 strain, BacTiter-Glo luminescence, LB-PBS, primary screen (AID 1144). The note with it: P. aeruginosa PAO1 biofilm, 12 h, higher = more signal.
A short description of test [13]: basal CRE-LacZ reporter activity in PC12 – cell-based, unstimulated, primary screen (AID 1145). The note with it: no forskolin, luminescence, 4.5 h, higher = more signal, called active from +8 up or from −8 down.
Test [14] is described as follows: forskolin-driven CRE-LacZ activity in PC12 – cell-based, CRE-LacZ reporter, forskolin-stimulated, primary screen (AID 1146).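 Also: PC12 cells with 6xCRE LacZ reporter stimulated by forskolin 10 µM; beta-galactosidase reporter signal reflecting CREB driven transcription.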 The conditions noted are these: luminescence, 4.5 h, higher = more signal, called active from +8 up or from −8 down.
Test [15] addresses Streptavidin (Streptomyces avidinii) (UniProt P22629). The experiment in a line: compounds binding control protein streptavidin – biophysical, small-molecule microarray, 635/667 nm fluorescence, artefact control for SMM compound annotation, primary screen (AID 1147).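 Also: signal reflects streptavidin binding to arrayed compounds as a control protein.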 The conditions noted are these: higher = more signal.
Test [16] in a line: probe aInhba binding on compound microarray – biochemical, small-molecule microarray, 635/667 nm fluorescence, primary screen (AID 1148).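 Also: score merges 667nm spot fluorescence with signal-to-noise for antibody binding to printed compounds.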 The note with it: higher = more signal.
Test [17] deals with Torsin-1A (Homo sapiens) (UniProt O14656). The experiment in a line: TOR1A wild-type binding on microarray – cell lysate, small-molecule microarray, lysate, 635/667 nm, primary screen (AID 1149). The note with it: COS7 hTOR1A-WT lysate, 635 nm fluorescence, higher = more signal.
Test [18] has the same target. Description: torsin A mutant lysate binding on microarrays – cell lysate, small-molecule microarray, COS7 lysate, 635/667 nm fluorescence, primary screen (AID 1150).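 Also: score pools 667 nm emission and signal to noise measuring lysate protein binding.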 The conditions noted are these: COS7 hTOR1A mutant lysate, 635 nm fluorescence, higher = more signal.
The test system of test [19] is Sonic hedgehog protein (Shh). Description: Sonic hedgehog microarray binding compounds – biochemical, small-molecule microarray, 635/667 nm fluorescence, primary screen (AID 1151).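 Also: Shh protein binding to compounds spotted on small-molecule microarray slides; score combines spot fluorescence intensity with signal-to-noise across triplicate slides.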 The note with it: 635 nm fluorescence, higher = more signal.

The source made the active and inactive calls. Unless noted, no rule for the calls is given here.

Follistatin (Homo sapiens), sequence (P19883 whole entry, looked up): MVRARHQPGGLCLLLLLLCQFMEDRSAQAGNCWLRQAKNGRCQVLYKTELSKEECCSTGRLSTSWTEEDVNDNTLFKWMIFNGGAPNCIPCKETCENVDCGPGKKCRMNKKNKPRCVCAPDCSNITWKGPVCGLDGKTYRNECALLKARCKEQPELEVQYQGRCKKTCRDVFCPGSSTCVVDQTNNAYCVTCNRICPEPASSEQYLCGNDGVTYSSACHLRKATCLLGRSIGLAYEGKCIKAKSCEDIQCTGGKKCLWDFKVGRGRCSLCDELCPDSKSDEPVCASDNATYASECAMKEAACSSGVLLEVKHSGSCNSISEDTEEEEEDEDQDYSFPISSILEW
Focal adhesion kinase 1 (Homo sapiens), sequence (Q05397 whole entry, looked up): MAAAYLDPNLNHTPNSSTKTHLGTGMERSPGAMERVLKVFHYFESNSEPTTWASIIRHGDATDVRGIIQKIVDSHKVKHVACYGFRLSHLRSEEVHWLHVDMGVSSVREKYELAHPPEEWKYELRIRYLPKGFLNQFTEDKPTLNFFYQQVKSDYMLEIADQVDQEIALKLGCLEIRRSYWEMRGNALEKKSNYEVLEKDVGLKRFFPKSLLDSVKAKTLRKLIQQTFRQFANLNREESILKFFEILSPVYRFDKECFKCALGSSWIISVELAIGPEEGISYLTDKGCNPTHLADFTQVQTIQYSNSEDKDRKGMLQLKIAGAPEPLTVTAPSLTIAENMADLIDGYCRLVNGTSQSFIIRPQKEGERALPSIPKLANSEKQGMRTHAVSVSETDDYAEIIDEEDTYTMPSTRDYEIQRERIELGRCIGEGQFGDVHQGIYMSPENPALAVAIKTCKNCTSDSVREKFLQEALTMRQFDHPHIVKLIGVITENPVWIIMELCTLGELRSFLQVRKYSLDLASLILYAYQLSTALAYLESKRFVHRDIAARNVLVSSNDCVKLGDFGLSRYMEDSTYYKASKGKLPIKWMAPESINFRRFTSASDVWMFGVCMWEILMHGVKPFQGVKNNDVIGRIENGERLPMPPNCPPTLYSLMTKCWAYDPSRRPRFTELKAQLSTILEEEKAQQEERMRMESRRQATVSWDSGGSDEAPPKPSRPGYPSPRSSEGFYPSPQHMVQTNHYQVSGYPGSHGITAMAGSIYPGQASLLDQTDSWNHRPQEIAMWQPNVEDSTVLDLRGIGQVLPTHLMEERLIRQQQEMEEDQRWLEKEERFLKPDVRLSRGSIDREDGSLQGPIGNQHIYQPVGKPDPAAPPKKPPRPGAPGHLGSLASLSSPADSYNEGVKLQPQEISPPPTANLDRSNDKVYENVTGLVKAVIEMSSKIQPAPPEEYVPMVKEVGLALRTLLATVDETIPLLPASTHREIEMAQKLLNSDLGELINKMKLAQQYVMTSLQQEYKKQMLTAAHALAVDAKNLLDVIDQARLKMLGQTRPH
Streptavidin (Streptomyces avidinii), sequence (P22629 whole entry, looked up): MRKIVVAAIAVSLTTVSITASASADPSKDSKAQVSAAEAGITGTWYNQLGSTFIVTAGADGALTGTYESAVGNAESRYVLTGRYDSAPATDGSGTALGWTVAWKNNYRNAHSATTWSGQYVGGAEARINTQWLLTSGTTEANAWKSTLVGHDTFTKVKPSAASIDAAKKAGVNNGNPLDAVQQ
Fibroblast growth factor 2 (Homo sapiens), sequence (P09038 whole entry, looked up): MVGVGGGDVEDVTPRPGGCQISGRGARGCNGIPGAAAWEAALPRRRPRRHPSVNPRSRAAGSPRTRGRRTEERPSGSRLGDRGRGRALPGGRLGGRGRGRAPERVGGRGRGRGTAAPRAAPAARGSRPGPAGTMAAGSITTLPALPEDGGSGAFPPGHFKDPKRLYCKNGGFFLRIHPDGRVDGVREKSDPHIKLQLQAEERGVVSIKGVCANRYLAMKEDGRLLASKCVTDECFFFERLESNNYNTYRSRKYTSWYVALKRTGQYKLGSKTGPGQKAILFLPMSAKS
Luciferin 4-monooxygenase (Photinus pyralis), sequence (P08659 whole entry, looked up): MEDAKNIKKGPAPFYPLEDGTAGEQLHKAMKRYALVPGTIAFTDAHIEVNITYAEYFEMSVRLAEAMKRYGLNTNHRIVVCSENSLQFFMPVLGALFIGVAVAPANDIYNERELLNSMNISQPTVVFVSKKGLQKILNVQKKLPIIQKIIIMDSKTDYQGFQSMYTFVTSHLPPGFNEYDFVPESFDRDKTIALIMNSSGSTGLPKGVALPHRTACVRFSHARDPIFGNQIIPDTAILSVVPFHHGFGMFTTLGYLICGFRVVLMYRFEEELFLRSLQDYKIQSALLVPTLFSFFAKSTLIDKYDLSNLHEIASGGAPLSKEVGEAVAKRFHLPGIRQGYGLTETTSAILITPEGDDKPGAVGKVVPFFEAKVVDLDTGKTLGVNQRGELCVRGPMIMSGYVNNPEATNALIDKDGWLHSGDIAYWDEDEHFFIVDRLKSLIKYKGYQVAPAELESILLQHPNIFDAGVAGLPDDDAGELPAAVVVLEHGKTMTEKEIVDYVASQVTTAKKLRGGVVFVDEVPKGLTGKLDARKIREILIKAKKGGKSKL
Torsin-1A (Homo sapiens), sequence (O14656 whole entry, looked up): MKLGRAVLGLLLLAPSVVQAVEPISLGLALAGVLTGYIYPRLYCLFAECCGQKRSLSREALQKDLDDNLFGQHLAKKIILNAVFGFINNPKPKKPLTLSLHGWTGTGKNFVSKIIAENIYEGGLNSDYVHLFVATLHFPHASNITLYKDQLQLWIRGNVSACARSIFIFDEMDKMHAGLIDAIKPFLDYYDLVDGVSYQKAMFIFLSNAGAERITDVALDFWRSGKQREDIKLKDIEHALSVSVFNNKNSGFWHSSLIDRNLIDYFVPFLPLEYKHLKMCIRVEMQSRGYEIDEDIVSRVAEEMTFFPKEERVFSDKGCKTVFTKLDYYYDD

Consider `C=CCC(OC(C)=O)[C@@H]1[C@@H](N(Cc2ccc(-c3ccccc3)cc2)C(=O)c2ccc(-c3ccccc3)cc2)c2cc(OCCCO)ccc2N1C(=O)Cc1ccc2ccccc2c1` (stereo not given in full), for which the composite z-score in test [1] was 1.13; in test [2] it was -0.0959; in test [3] it was -0.0802; in test [4], 0.51; in test [5] it was 0.456; in [6], -0.275. Moreover, the composite z-score was 0.211 in the test on Lefty1; 0.0685 in test [8]; 0.102 in [10]; 0.497 in [15]; 0.0051 in [16]; -0.395 in the test with Torsin-1A (Homo sapiens) [17]. Moreover, the composite z-score was 0.42 in the test with Torsin-1A (Homo sapiens) [18] and 0.523 in [19]. For the same compound, the z-score in test [7] is 0.857; in [9] it was -0.785 (inactive); in test [11] it was 0.315 (inactive); in test [12] it was -0.0138 (inactive); in test [13], 0.208 (inactive); in test [14] it was 0.411 (inactive).

Consider `C=C[C@H](OC)[C@@H](OC(=O)Nc1ccc(OC)cc1)c1ccc(O)c(F)c1`, for which the composite z-score was 2.08 in test [1]; 0.424 in test [2]; -0.585 in test [3]; -1.5 in test [4]; -1.07 in test [5]; -1.23 in test [6]. In addition, the composite z-score in the test on Lefty1 was -0.288; in [8] it was -1.28; in [10] it was -0.311; in test [15], -1.2; in test [16] it was -0.179; with Torsin-1A (Homo sapiens) [17], 0.732. Further, the results for the composite z-score (with Torsin-1A (Homo sapiens) [18]; in [19]) were -0.11 and 0.665, respectively. Besides, the z-score in test [7] is -0.944; in [9], -6.53 (inactive); in test [11] it was -3.6 (inactive); in [12], -0.689 (inactive); in [13], 1.24 (inactive); in test [14] it was 3.4 (inactive).

On to `O=C(N1CCCCC1)[C@]1(Cc2ccccc2)N=C(c2ccc(OCCCO)cc2)O[C@@H]1c1ccccc1`, for which the composite z-score in test [1] was determined as 2.63; in test [2] it was 1.19; in test [3] it was 0.534; in test [4], 0.632; in test [5], 0.301; in [6], 0.042. In addition, the composite z-score was -0.506 in the test on Lefty1; 0.99 in [8]; 0.33 in test [10]; 0.997 in test [15]; 0.0074 in test [16]; 1.03 with Torsin-1A (Homo sapiens) [17]. Further, the results for the composite z-score (with Torsin-1A (Homo sapiens) [18]; in test [19]) were 0.0081 and -0.412, respectively. Besides, the z-score in test [7] was -1.62; in test [9], -0.265 (inactive); in test [11], -6.07 (inactive); in [12], -0.759 (inactive); in test [13] it was 0.558 (inactive); in [14] it was 0.182 (inactive).

Consider `COC(=O)[C@@]1(Cc2ccc(OC)cc2)[C@@H]2C(=CC(=O)[C@H]2CC(=O)C(=O)N2CCCC2)CN1C(=O)c1ccccc1`, for which the composite z-score in [1] is 1.47; in [2], 0.882; in [3], 0.528; in test [4], 0.802; in test [5], -0.0125; in test [6] it was -0.322. In addition, the composite z-score in the test with Lefty1 was -0.319; in test [8], 0.357; in test [10] it was 0.292; in test [15], 0.571; in [16] it was 0.0694; in the test with Torsin-1A (Homo sapiens) [17], -0.234. The values for the composite z-score (with Torsin-1A (Homo sapiens) [18]; in [19]) were 0.31 and -1.35, respectively. Besides, the z-score in test [7] was 1.55; in test [9] it was 0.826 (inactive); in test [11], -1.76 (inactive); in test [12], 0.745 (inactive); in test [13], -0.754 (inactive); in test [14] it was 0.0528 (inactive).
